# Source: PubChem
# This is a sample that favours compounds with a hit; in the whole collection about 3.7% have one here.
# Kir21 block – Kir2.1 (mouse) channel inhibition. P35561. HEK293-Kir2.1, FluxOR thallium flux fluorescence; hits give low values. B-score at 10 µM. 310,000 tested, 0.85% active. AID 1672;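 active = fluorescence ratio B-score at or below minus 3 SD of library scores, with starting-brightness B-score within 2 SD, cut at about -4.2 in these data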;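 note: channel flux triggered by added potassium and thallium sulfate stimulus; B-score of peak minus minimum fluorescence over baseline after thallium stimulus; more negative B-score means stronger Kir2.1 block with less thallium influx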
# CHT inh – inhibits the human high affinity choline transporter; CHT-expressing cells, membrane potential dye, choline response; hits give low values; AID 488975; B-score at 10 µM; 310,000 tested, 0.86% active; Q9GZV3;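 active = B-score over 3 SD under the library average, and starting fluorescence ratio not unusually high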;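 note: choline stimulus applied at its EC90 after an EC20 pre-addition; B-score computed on integrated fluorescence ratio after choline addition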
# TMEM16A inh – mouse TMEM16A channel inhibition, primary screen; HEK293 TMEM16A/YFP iodide influx fluorescence, ionomycin; normalized B-score (activity score, 25-100; higher = stronger inhibition) at 10 µM; 310,000 tested, 1.2% active;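 active = ratio plate-corrected score three or more library SD toward inhibition, starting fluorescence score within five deviations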;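 note: score derived from kinetic fluorescence span divided by baseline fluorescence per well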
# CHT allo act – human CHT allosteric activation. 310,000 tested, 0.49% active. B-score at 10 µM. CHT-expressing cells, membrane potential dye, choline EC20; hits give high values; LV-AA mutant CHT in HEK293 cells. Q9GZV3;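 active = initial fluorescence not abnormally high and integrated response B-score, plate-corrected, over 3 SD above library mean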
# GPR7 antag – blocks human GPR7 receptor signaling | 290,000 tested, 1.1% active | GPR7-expressing cells, fluorescence antagonist assay | inhibition, % at 4.4 µM; in the data active = inhibition above about 16%, passing the limit was not always enough;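 note: cells stimulated with the agonist NPW; 0% = agonist with vehicle and 100% = vehicle without agonist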
# Target sequence (P48145 whole entry, looked up): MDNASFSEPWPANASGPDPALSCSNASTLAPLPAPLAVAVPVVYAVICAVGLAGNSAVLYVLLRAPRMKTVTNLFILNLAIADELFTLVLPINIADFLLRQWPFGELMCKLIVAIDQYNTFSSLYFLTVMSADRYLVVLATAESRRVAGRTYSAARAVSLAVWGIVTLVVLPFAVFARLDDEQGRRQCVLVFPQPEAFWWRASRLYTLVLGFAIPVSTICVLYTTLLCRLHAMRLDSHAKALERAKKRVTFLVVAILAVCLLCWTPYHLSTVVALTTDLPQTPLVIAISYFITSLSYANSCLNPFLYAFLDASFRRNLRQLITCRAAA
# ANO1 activ – activates or potentiates the mouse TMEM16A chloride channel; Q8BHY3; HEK293 TMEM16A/YFP-H148Q/I152L, iodide quench fluorescence; hits give low values; B-score at 10 µM; 340,000 tested, 0.3% active;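 active = fluorescence-ratio B-score plate-corrected deviation score at least 3 library SD below zero, with starting fluorescence score within 5 deviations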;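 note: channel opened by trigger with iodide after compound preincubation; score built on the fluorescence ratio of max minus min over baseline; more negative score means more quench and so TMEM16A activation or potentiation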
# GPR7 antag conf – human GPR7 antagonism, confirmation assay. 2,400 tested, 52% active. AID 1952. GPR7-expressing cells, calcium fluorescence antagonist mode. shares compounds with GPR7 antag. inhibition, % at 4.4 µM; in the data active = inhibition above about 24%;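 note: stimulated with the GPR7 agonist NPW; 0% = agonist plus vehicle and 100% = vehicle alone without agonist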
# MCHR1 antagonist – antagonizes human MCHR1, a GPR7 antagonist counter-screen. inhibition, % at 4.4 µM. shares compounds with GPR7 antag. 2,400 tested, 62% active. MCHR1-expressing cells, fluorescence antagonist assay. AID 2148; in the data active = inhibition above about 22%;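 note: 0% = vehicle with agonist and 100% = vehicle without agonist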
# * marks the source's active call; other numbers are inactive results; i = inactive; / = no result shown.
SMILES,Kir21 block,CHT inh,TMEM16A inh,CHT allo act,GPR7 antag,ANO1 activ,GPR7 antag conf,MCHR1 antagonist
Cc1c(NC(=O)c2cccs2)cccc1-c1nc2ccccc2s1,-0.02,i,i,i,33*,i,45*,64*
Cc1nn(CC(=O)Nc2ccc(N3CCOCC3)cc2)c(C)c1[N+](=O)[O-],/,/,/,/,/,i,/,/
O=c1c2ccccc2nc2ccc(NCc3ccco3)nn12,-0.9,i,i,i,4,i,/,/
CCCOc1ccc(C(=O)O/N=C(\CC)c2ccc(C)cc2)cc1,0.68,i,i,i,-7,i,/,/
O=C(/C=C\c1ccccc1OC(=O)c1ccccc1F)c1cc2ccccc2o1,-0.95,i,i,i,-1,i,/,/
CC(=O)N1CCCC(C(=O)c2ccc(Oc3ccccc3)cc2)C1 (stereo not given),-1.6,i,i,i,-4,i,/,/
CCOc1ccc(C2CC(c3ccccc3C)n3ncnc3N2)cc1 (stereo not given),2.3,i,i,i,37*,i,22,24*
N#CC(C#N)=C1C=C2C=C(N3CCCCCC3)CCC2CC1 (stereo not given),-14,/,/,/,72*,i,97*,110*
O=C(Nc1cccnc1)c1cc2cc(Br)ccc2o1,-0.07,i,i,i,0,i,/,/
Cc1ccnc(SCCn2c(N3CCN(C)CC3)nc3c2c(=O)n(C)c(=O)n3C)n1,1.6,i,i,i,-12,i,/,/
O=C(Nc1ccc(S(=O)(=O)NCc2ccccc2)cc1)C1CCCCC1,-0.47,i,i,i,-31,i,/,/
COc1ccccc1Nc1nc(N)nc(CN2CCC(Cc3ccccc3)CC2)n1,-2.7,i,i,i,-2,i,/,/
CC(C)c1ccccc1OCC(O)CN1CCN(S(=O)(=O)c2ccc([N+](=O)[O-])cc2)CC1 (stereo not given),-0.23,i,i,i,47*,i,45*,76*
CCOCCCNC(=O)c1ccc2c(c1)ncn2-c1cccc(C)c1,-0.59,i,i,i,5,i,/,/
O=C(Cn1c(C(=O)N2CCc3ccccc3C2)cc2sccc21)c1ccccc1,0.11,i,i,i,-2,i,/,/
O=C(Nc1ccc(Cl)c(C(F)(F)F)c1)NC1CC2CCCC(C1)N2Cc1ccccc1 (stereo not given),1.1,i,100*,i,27*,/,45*,87*
COc1cc(C)c(C(=O)Oc2cc(C)c(C(=O)O)c(O)c2C)c(O)c1C,0.57,i,i,i,/,i,/,/
O=C(CN(C(=O)CCC(=O)Nc1nccs1)c1cccc(C(F)(F)F)c1)NCC1CCCO1 (stereo not given),0.08,i,i,i,-4,i,/,/
Cc1cccc(N2CCN(S(=O)(=O)c3cc(-c4cc(C)no4)ccc3C)CC2C)c1 (stereo not given),0.09,i,i,i,31*,i,45*,61*
Cc1ccccc1C(=O)N1CCN=C1SCc1ccc([N+](=O)[O-])cc1,-0.07,i,i,i,41*,i,26*,29*
COc1ccccc1Cn1c(=S)[nH]c2cc(C(=O)N3CCC(C(N)=O)CC3)ccc2c1=O,0.25,i,i,i,25*,i,7,12
Cc1ccccc1NC(=O)NC1(C(=O)N2CCN(C)CC2)CCCCC1,-0.07,i,i,i,-8,i,/,/
CC(C)c1cc(N2CCN(C(=O)c3ccco3)CC2)n2c(nc3ccccc32)c1C#N,-0.47,i,i,i,25*,i,-9,3
CC(=O)C1C(c2ccc([N+](=O)[O-])cc2)c2c(noc2C)CC1(C)O (stereo not given),0.21,i,i,i,-18,i,/,/
COc1c(Br)cc(Br)cc1/C=N/n1c(C)nnc1C,0.39,i,i,i,27*,i,0,10
SMILES,Kir21 block,CHT inh,TMEM16A inh,CHT allo act,GPR7 antag,ANO1 activ,GPR7 antag conf,MCHR1 antagonist
O=C(CC1NCCc2ccccc21)Nc1ccccc1 (stereo not given),0.59,i,i,i,-10,i,/,/
O=S(=O)(c1ccc(Cl)nc1)N1CCN(c2ncccn2)CC1,0.16,i,i,i,-5,i,/,/
O=C(NCCN1CCOCC1)c1cc(Br)ccc1Cl,-0.61,i,i,i,29*,i,-12,12
COc1cc(/C=C2\SC(=Nc3ccc(Cl)c(C(=O)O)c3)NC2=O)c(Br)c(Br)c1O,-9.2,i,i,i,40*,i,28*,48*
COCCCN(C(=O)Cc1ccc(S(=O)(=O)N2CCOCC2)s1)c1c(N)n(Cc2ccccc2)c(=O)[nH]c1=O,/,/,/,/,/,i,/,/
CCc1ccccc1NC(=O)CN1C(=O)C2CCCN2c2ncc(Cl)cc21 (stereo not given),2.4,i,i,i,38*,i,34*,17
COc1cc(CNC2CCCCCCC2)cc(Cl)c1OC,-2.4,i,i,i,18,i,/,/
CCC(C)c1ccc(N(C(=O)c2ccco2)C(C(=O)NC2CCCC2)c2cccnc2)cc1 (stereo not given),0.54,i,i,i,51*,i,22,14
COc1ccc(C2=NOC(COc3ccc4c(C)cc(=O)oc4c3)C2)c(OC)c1 (stereo not given),0.76,i,i,i,22*,i,34*,34*
COC(=O)C1=C(C)N(Cc2ccccc2)C(=NCc2cccc(C(F)(F)F)c2)N[C@H]1c1cccc(C(F)(F)F)c1,/,/,/,/,/,i,/,/
Cn1c(=O)c2ncn(CC(=O)Nc3ccc4oc(-c5cccc6ccccc56)nc4c3)c2n(C)c1=O,/,/,/,/,-7,/,/,/
O=C(CN(c1ccccc1F)S(=O)(=O)c1ccccc1)NC1CCCCCC1,-0.65,i,i,i,-7,i,/,/
COc1ccc(Br)cc1C1NC(=O)NC(C)=C1C(=O)N(C)C (stereo not given),1.5,i,i,i,23*,i,5,4
O=C(Nc1ccc(C(F)(F)F)cc1)C1CCN(S(=O)(=O)c2ccc(N3CCCC3=O)cc2)CC1,0.43,i,i,i,23*,i,23,49*
Cc1ccc(C(=O)C[n+]2cc(-c3ccc(C)cc3)n3c2CCCCC3)cc1,-2.5,i,i,i,60*,i,32*,50*
Cc1ccc(C(=O)NCC(c2ccc(F)cc2)N2CCOCC2)s1 (stereo not given),/,/,/,/,/,i,/,/
